In PMC11995724, “Antibiotic target discovery by integrated phenotypic and activity-based profiling of electrophilic fragments” (Cell chemical biology, 2025):
Out of some 3,200 compounds screened, about 75 (2%) showed an effect of 50% or more. The list comes from a sample in which strong results are over-represented; it also holds similar structures and randomly drawn compounds.

System: T1, S. aureus MSSA476
T1 construct: MSSA476
Design: species or system S. aureus MSSA476 (TSB) or V. cholerae SAD30 (LB); 384-well bacterial growth screen at 25 uM, OD600 relative to DMSO control
Conditions: relative growth, OD600, TSB; 25 µM; inhibitor

Compared with `CN(C)c1ccc(C=C(C#N)C(=O)N2CCC2)cc1` [9-A14, 2-(azetidine-1-carbonyl)-3-[4-(dimethylamino)phenyl]prop-2-enenitrile], `CC(C)NC(=O)C(C#N)=Cc1cccc(Cl)c1Cl` [9-C07, 2-cyano-3-(2,3-dichlorophenyl)-N-(propan-2-yl)prop-2-enamide] is higher in “% of control remaining” value: 86.8914% for the first, 109.963% for the second.

Compared with `Cc1c(C#N)c(NC(=O)CCl)n(Cc2ccco2)c1C` [4-D09, 2-chloro-N-{3-cyano-1-[(furan-2-yl)methyl]-4,5-dimethyl-1H-pyrrol-2-yl}acetamide], `Cc1cccc(-n2c(C)cc(C(=O)CCl)c2C)c1` [10-A22, 2-chloro-1-[2,5-dimethyl-1-(3-methylphenyl)-1H-pyrrol-3-yl]ethan-1-one] is higher in “% of control remaining” value: 96.0457% for the first, 138.438% for the second.

First: CC(C)OC(=O)c1ccc(NC(=O)C(C)Cl)cc1 (stereo not shown) [4-K08, propan-2-yl 4-(2-chloropropanamido)benzoate]
Second: CC(NC(=O)C(C#N)=Cc1cccc(Cl)c1Cl)c1ccccc1 (stereo not shown) [9-N04, 2-cyano-3-(2,3-dichlorophenyl)-N-(1-phenylethyl)prop-2-enamide]
The “% of control remaining” value of the first is higher: 110.148% for the first, 0.5993% for the second.

First: N#CC(=Cc1cccc(Cl)c1Cl)C(=O)NCc1ccccc1 [8-L04, N-benzyl-2-cyano-3-(2,3-dichlorophenyl)prop-2-enamide]
Second: N#CC(=Cc1cccc(Cl)c1Cl)C(=O)NCCc1ccccc1 [8-J06, 2-cyano-3-(2,3-dichlorophenyl)-N-(2-phenylethyl)prop-2-enamide]
The “% of control remaining” value of the first is lower: -0.332% for the first, 0.6639% for the second.

Going from `N#CC(=Cc1cccc2ccccc12)C(=O)NCc1ccccc1` [8-O19, N-benzyl-2-cyano-3-(naphthalen-1-yl)prop-2-enamide] to `N#CC(=Cc1ccccc1Cl)C(=O)NCc1ccccc1` [9-F13, N-benzyl-3-(2-chlorophenyl)-2-cyanoprop-2-enamide], the “% of control remaining” value falls from 104.896% to 78.2022%.

Compared with `CCCCNC(=O)C(C#N)=Cc1cccc(Cl)c1Cl` [9-H11, N-butyl-2-cyano-3-(2,3-dichlorophenyl)prop-2-enamide], `CCCCNC(=O)C(C#N)=Cc1c(Cl)cccc1Cl` [9-J11, N-butyl-2-cyano-3-(2,6-dichlorophenyl)prop-2-enamide] is higher in “% of control remaining” value: 71.0112% for the first, 79.4007% for the second.

Going from `CC(NC(=O)C(C#N)=Cc1ccccc1F)c1ccccc1` (stereo not shown) [8-P16, 2-cyano-3-(2-fluorophenyl)-N-(1-phenylethyl)prop-2-enamide] to `N#CC(=Cc1c(F)cccc1F)C(=O)NCCc1ccccc1` [8-D18, 2-cyano-3-(2,6-difluorophenyl)-N-(2-phenylethyl)prop-2-enamide], the “% of control remaining” value rises from 79.0041% to 118.174%.

Going from `N#CC(=Cc1c(Cl)cccc1Cl)C(=O)NCCc1ccccc1` [8-B14, 2-cyano-3-(2,6-dichlorophenyl)-N-(2-phenylethyl)prop-2-enamide] to `N#CC(=Cc1cccc(O)c1)C(=O)NCCc1ccccc1` [8-N03, 2-cyano-3-(3-hydroxyphenyl)-N-(2-phenylethyl)prop-2-enamide], the “% of control remaining” value rises from 39.834% to 116.183%.

Going from `O=C(O)c1coc(C(=O)CCl)c1` [10-B07, 5-(2-chloroacetyl)furan-3-carboxylic acid] to `Cc1cc(-n2c(C)cc(C(=O)CCl)c2C)no1` [10-C18, 2-chloro-1-[2,5-dimethyl-1-(5-methyl-1,2-oxazol-3-yl)-1H-pyrrol-3-yl]ethan-1-one], the “% of control remaining” value rises from 79.6875% to 123.125%.

Compared with `O=C(CCl)N1N=C(c2ccco2)CC1c1cccc(Cl)c1` (stereo not shown) [5-M17, 2-chloro-1-[5-(3-chlorophenyl)-3-(furan-2-yl)-4,5-dihydro-1H-pyrazol-1-yl]ethan-1-one], `Cc1cc(C(=O)CCl)c(C)n1-c1cccc(Cl)c1` [10-N18, 2-chloro-1-[1-(3-chlorophenyl)-2,5-dimethyl-1H-pyrrol-3-yl]ethan-1-one] is higher in “% of control remaining” value: 81.9672% for the first, 100.313% for the second.

Compared with `Cc1nn(-c2ccccc2)c(C)c1CN(C)C(=O)CCl` [7-B03, 2-chloro-N-[(3,5-dimethyl-1-phenyl-1H-pyrazol-4-yl)methyl]-N-methylacetamide], `Cc1cc(C(=O)CCl)c(C)n1-c1ccccn1` [10-C16, 2-chloro-1-[2,5-dimethyl-1-(pyridin-2-yl)-1H-pyrrol-3-yl]ethan-1-one] is higher in “% of control remaining” value: 93.5636% for the first, 117.5% for the second.

Going from `Cc1ccc(-n2c(C)cc(C(=O)CCl)c2C)cc1C` [10-B14, 2-chloro-1-[1-(3,4-dimethylphenyl)-2,5-dimethyl-1H-pyrrol-3-yl]ethan-1-one] to `Cc1ccc(-n2c(C)cc(C(=O)CCl)c2C)cc1F` [10-C06, 2-chloro-1-[1-(3-fluoro-4-methylphenyl)-2,5-dimethyl-1H-pyrrol-3-yl]ethan-1-one], the “% of control remaining” value falls from 1.25% to -0.3125%.

Going from `Cc1cc(C(=O)CCl)c(C)n1-c1cccc([N+](=O)[O-])c1` [10-B16, 2-chloro-1-[2,5-dimethyl-1-(3-nitrophenyl)-1H-pyrrol-3-yl]ethan-1-one] to `CSc1cccc(-n2c(C)cc(C(=O)CCl)c2C)c1` [10-J16, 2-chloro-1-{2,5-dimethyl-1-[3-(methylsulfanyl)phenyl]-1H-pyrrol-3-yl}ethan-1-one], the “% of control remaining” value falls from 136.563% to 12.8125%.

First: Cc1cc(C(=O)CCl)c(C)n1-c1ccc(Cl)c(Cl)c1 [10-D18, 2-chloro-1-[1-(3,4-dichlorophenyl)-2,5-dimethyl-1H-pyrrol-3-yl]ethan-1-one]
Second: Cc1cc(C(=O)CCl)c(C)n1-c1ccc2c(c1)OCO2 [10-K14, 1-[1-(1,3-dioxaindan-5-yl)-2,5-dimethyl-1H-pyrrol-3-yl]-2-chloroethan-1-one]
The “% of control remaining” value of the first is lower: -0.3125% for the first, 139.375% for the second.
